{"source": "the supplement of paper PMC10121225", "note": "Where a name gives a salt, the structure may show the parent alone.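 Note: immunostained co-cultures imaged by high-content microscopy, Z-score per plate against mean and SD of 0.1% DMSO wells, compounds added on differentiation day 18, analysed day 21.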"}
{"tested_on": "hN + hpA co-culture (H1 iNGN2 human neurons + human primary astrocytes)", "experiment": "presynaptic density (SYNAPSIN1 puncta per MAP2 neurite area), Z-score vs DMSO controls; higher = more presynaptic puncta (synapse-promoting)", "conditions": "3 µM; 72 h"}
{"compound": "Cc1c(C(=O)Nc2ccc(N3C[C@@H](C)O[C@@H](C)C3)nc2)cccc1-c1ccc(OC(F)(F)F)cc1", "note": "[LDE225 (NVP-LDE225,Erismodegib)]", "presynaptic density (Z-score)": 0.612}
{"compound": "C=CC(=O)N1CCC[C@@H](n2nc(-c3ccc(Oc4ccccc4)cc3)c3c(N)ncnc32)C1", "presynaptic density (Z-score)": -0.341}
{"compound": "O=C1[C@H](Cc2ccc(O)cc2)N2C(=O)CCN(C(=O)NCc3ccccc3)[C@H]2CN1Cc1cccc2ccccc12", "presynaptic density (Z-score)": -0.969}
{"compound": "COC1CCN(C(=O)c2cc(Cc3n[nH]c(=O)c4ccccc34)ccc2F)CC1", "presynaptic density (Z-score)": 0.144}
{"compound": "Cc1ccc(-c2cc(C(F)(F)F)nn2-c2ccc(S(N)(=O)=O)cc2)cc1", "presynaptic density (Z-score)": -0.625}
{"compound": "O=C(NC(Cc1cc(=O)[nH]c2ccccc12)C(=O)O)c1ccc(Cl)cc1", "note": "(centres undefined)", "presynaptic density (Z-score)": -0.611}
{"compound": "CN(Cc1cnc2nc(N)nc(N)c2n1)c1ccc(C(=O)N[C@@H](CCC(=O)O)C(=O)O)cc1", "note": "[Methotrexate]", "presynaptic density (Z-score)": -0.494}
{"compound": "Cc1ccc2nc(NC(=O)CSc3nc4c(c(=O)n3-c3ccccc3)SCC4)sc2c1", "presynaptic density (Z-score)": -0.234}
{"compound": "Cc1ccc(S(=O)(=O)NC(=O)NN2CC3CCCC3C2)cc1", "note": "(centres undefined)", "presynaptic density (Z-score)": 0.0878}
{"compound": "Nc1nc(N)c2nc(-c3cccc(O)c3)c(-c3cccc(O)c3)nc2n1", "presynaptic density (Z-score)": 1.05}
{"compound": "CC1(COc2ccc3c(c2)ncn3-c2ccc3cccc(N4CCC(N)CC4)c3n2)COC1", "presynaptic density (Z-score)": -0.296}
{"compound": "O=C(NNc1nc2cc(F)ccc2n2cccc12)c1cnccn1", "presynaptic density (Z-score)": -1.29}
{"compound": "CC(C)C[C@H](NC(=O)CNC(=O)c1cc(Cl)ccc1Cl)B(O)O", "presynaptic density (Z-score)": -3.07}
{"compound": "O=C(NCc1ccccc1)c1csc(Nc2ccncn2)n1", "note": "[Thiazovivin]", "presynaptic density (Z-score)": 0.74}
{"compound": "CC(C)[C@H](O)C(=O)N[C@@H](C)C(=O)N[C@@H]1C(=O)N(C)CCc2ccccc21", "presynaptic density (Z-score)": -0.185}
{"compound": "CC(C)(F)C[C@H](N[C@@H](c1ccc(-c2ccc(S(C)(=O)=O)cc2)cc1)C(F)(F)F)C(=O)NC1(C#N)CC1", "note": "[Odanacatib (MK-0822)]", "presynaptic density (Z-score)": -0.252}
{"compound": "CC1COCCN1c1cc(C2(S(C)(=O)=O)CC2)nc(-c2cccc3[nH]ccc23)n1", "note": "(centres undefined)", "presynaptic density (Z-score)": 0.445}
{"compound": "CO[C@H]1C[C@@H]2CC[C@@H](C)[C@@](O)(O2)C(=O)C(=O)N2CCCC[C@H]2C(=O)O[C@H]([C@H](C)C[C@@H]2CC[C@@H](OCCO)[C@H](OC)C2)CC(=O)[C@H](C)/C=C(\\C)[C@@H](O)[C@@H](OC)C(=O)[C@H](C)C[C@H](C)/C=C/C=C/C=C/1C", "note": "[Everolimus (RAD001)]", "presynaptic density (Z-score)": -1.63}
{"compound": "Cc1cc(NC(=O)Nc2ccc(N(C)C)cc2)c2cc(F)cc(F)c2n1", "presynaptic density (Z-score)": 0.301}
{"compound": "NC(=O)c1cccc(-c2cc(Nc3ccc(OC(F)(F)F)cc3)ncn2)c1", "presynaptic density (Z-score)": -1.31}
{"compound": "CCCN[C@H]1CCc2nc(N)sc2C1", "note": "[Pramipexole]", "presynaptic density (Z-score)": 0.794}
{"compound": "CC(C)OC(=O)OCOP(=O)(CO[C@H](C)Cn1cnc2c(N)ncnc21)OCOC(=O)OC(C)C", "note": "[Tenofovir Disoproxil Fumarate]", "presynaptic density (Z-score)": 0.611}
{"compound": "CC(C)(C)c1cnc(CSc2cnc(NC(=O)C3CCNCC3)s2)o1", "presynaptic density (Z-score)": -3.77}
{"compound": "CC1=C(/C=C/C(C)=C/C=C/C(C)=C\\C(=O)O)C(C)(C)CCC1", "note": "[Isotretinoin]", "presynaptic density (Z-score)": -2.56}
{"compound": "CCc1c(C(=O)NCCc2ccc(N3CCCCC3)cc2)[nH]c2ccc(Cl)cc12", "presynaptic density (Z-score)": -0.684}
{"compound": "CC(C)n1c(/C=C/C(O)CC(O)CC(=O)O)c(-c2ccc(F)cc2)c2ccccc21", "note": "(centres undefined) [Fluvastatin Sodium]", "presynaptic density (Z-score)": 1.53}
{"compound": "O=C(Nc1ccccc1)c1cc([N+](=O)[O-])ccc1Cl", "presynaptic density (Z-score)": -0.00538}
{"compound": "CCCSc1nc(N[C@@H]2C[C@H]2c2ccc(F)c(F)c2)c2nnn([C@@H]3C[C@H](OCCO)[C@@H](O)[C@H]3O)c2n1", "note": "[Ticagrelor]", "presynaptic density (Z-score)": -0.848}
{"compound": "CC(NC(=O)C(O)c1cc(F)cc(F)c1)C(=O)NC1C(=O)N(C)c2ccccc2-c2ccccc21", "note": "(centres undefined)", "presynaptic density (Z-score)": 0.0312}
{"compound": "CCN(CC)CCNC(=O)c1cc(Cl)c(N)cc1OC", "note": "[MetoclopraMide HCl]", "presynaptic density (Z-score)": 0.023}
{"compound": "COc1cc2c(cc1O)CC[C@@H]1[C@@H]2CC[C@]2(C)[C@@H](O)CC[C@@H]12", "note": "[2-Methoxyestradiol (2-MeOE2)]", "presynaptic density (Z-score)": -0.808}
{"compound": "Cc1cc2c(cc1CC(=O)c1sccc1S(=O)(=O)Nc1onc(C)c1Cl)OCO2", "note": "[Sitaxentan sodium]", "presynaptic density (Z-score)": -0.569}
{"compound": "CNCc1ccc(-c2cc(-c3nc(-c4ccc(S(=O)(=O)C(C)C)cc4)cnc3N)on2)cc1", "presynaptic density (Z-score)": -1.03}
{"compound": "Cc1ccc(NC(=O)C2(c3ccc4c(c3)OC(F)(F)O4)CC2)nc1-c1cccc(C(=O)O)c1", "note": "[VX-809 (Lumacaftor)]", "presynaptic density (Z-score)": -0.6}
{"compound": "CC(C)NCC(O)COc1ccc(COCCOC(C)C)cc1", "note": "(racemic)", "presynaptic density (Z-score)": -0.749}
{"compound": "Cc1cnc(-c2cc(N3CCN(C(=O)CCS(C)(=O)=O)CC3)ncc2Cl)c(C)c1", "presynaptic density (Z-score)": -1.22}
{"compound": "COc1cc(OC2CCN(C)CC2)ccc1Nc1ncc2c(n1)n(C1CCCC1)c(=O)n2C", "presynaptic density (Z-score)": -0.583}
{"compound": "Oc1cc(O)cc(/C=C/c2ccc(O)c(O)c2)c1", "note": "[Piceatannol]", "presynaptic density (Z-score)": -0.0151}
{"compound": "COc1cc(-c2ncn(/C=C\\C(=O)OC(C)C)n2)cc(C(F)(F)F)c1", "presynaptic density (Z-score)": -0.959}
